Here are results for 20 molecules from PubChem BioAssay AID463165 (Johns Hopkins Ion Channel Center, 2010).

The campaign covered roughly 310,000 compounds. About 1,400 (0.45%) were called active.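 How the source made its calls: active means B-score, a plate-corrected calcium signal, over three deviations above library mean, with baseline fluorescence within five deviations of library mean; inactive means the rest.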 Only a selection was taken, and actives are over-represented in it overall.

In the test the target is Regulator of G-protein signaling 4 (Homo sapiens) (UniProt P49798). In words: RGS4 inhibitors, primary screen, cell-based, HEK293 M3R inducible RGS4, calcium flux (AID 463165).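 Further: RGS4 expression induced by doxycycline in cells with stable M3 receptor.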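 On B-score: B-score is computed from the integrated fluorescence ratio over baseline after carbachol; higher B-score means a larger calcium signal and so more RGS4 inhibition.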 The settings on record: Fluo-4 calcium flux, at 10 µM; B-score: stronger effect = higher value unless noted; outcome: triggered by carbachol at its EC20 unless noted. Background: Calcium assays in cells follow changes in intracellular calcium, usually with a dye or a luminescent sensor.
Sequence of Regulator of G-protein signaling 4 (Homo sapiens) (P49798 whole entry, looked up): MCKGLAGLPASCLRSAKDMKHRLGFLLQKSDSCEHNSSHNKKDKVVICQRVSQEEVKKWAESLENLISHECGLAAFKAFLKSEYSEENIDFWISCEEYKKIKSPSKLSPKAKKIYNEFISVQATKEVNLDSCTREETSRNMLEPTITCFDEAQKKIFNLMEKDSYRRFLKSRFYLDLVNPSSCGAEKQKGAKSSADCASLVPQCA
Regarding `Cc1cc(/C=C2/C(=O)NC(=O)N(Cc3ccco3)C2=O)c(C)n1-c1ccc(C(=O)O)cc1`, the outcome was “inactive [setting not given]”. With `O=C1NC(=O)N(c2ccc(F)cc2)C(=O)/C1=C/c1ccc2c(c1)CCCN2Cc1ccccc1`, the outcome was “inactive [setting not given]”. As for `O=C1NC(=O)N(c2ccccc2)C(=O)/C1=C/c1ccc([N+](=O)[O-])s1`, the B-score is 4.87 (active). Take `O=C(N/N=C/c1c(O)n(C2CC2)c(=S)[nH]c1=O)c1ccccc1`: the outcome is “inactive [setting not given]”. Consider `O=C1NC(=O)N(Cc2ccco2)C(=O)/C1=C\c1ccc(-c2ccc(F)cc2)o1`, for which the B-score is 15.5 (active). In the case of `C=CC12CN(C)[C@@H]3C4CO[C@H](C[C@H]41)[C@]1(C(=O)Nc4ccccc41)[C@@H]32` (stereo not given in full), the outcome was inactive.

Regarding `O=C(N/N=C/c1c(O)n(Cc2ccccc2)c(=O)[nH]c1=O)c1ccccc1`, the B-score is 5.25 (active).

In the case of `O=C1NC(=O)N(Cc2ccco2)C(=O)/C1=C\c1cccn1CCOc1ccccc1`, the outcome is “inactive [setting not given]”. Still for that read-out and setting: the same measure for `O=c1[nH]c(=O)n(Cc2ccccc2)c(O)c1/C=N/Nc1c(F)c(F)c(F)c(F)c1F`: “inactive [setting not given]”.

Take `COC(=O)C1=C(c2ccccc2)C[C@@H]2CC[C@H]1N2C(=O)NCc1ccco1`: the result was inactive.

In the case of `O=C1N=c2ccccc2=C/C1=C\c1c(O)[nH]c(=S)[nH]c1=O`, the outcome was “inactive [setting not given]”. `CC(C)(C)c1ccc(OC(=O)N2CCCCC2)cc1`: the outcome was inactive. Regarding `COC(=O)CN1C(=O)C2(C(C(=O)OC)=C(N)Oc3ccccc32)C2=C1CC(C)(C)CC2=O` (stereo not given), the outcome was inactive.

With `O=C(CCNS(=O)(=O)c1ccccc1)Nc1ccc(Cl)cc1C(=O)c1ccccc1`, the outcome was inactive. The same measure, in the same setting: the same measure for `Cc1cccc(N2C(=O)NC(=O)/C(=C\c3cnn(-c4ccccc4)c3)C2=O)c1`: “inactive [setting not given]”; for `O=c1[nH]c(O)c(C=Nc2cc(F)cc(F)c2)c(=O)[nH]1`: “inactive [setting not given]”. For the molecule `CN(C)CC1Oc2ccccc2OC1(O)c1ccccc1` (stereo not given), the outcome was inactive. For `Cc1ccc2c(c1)=C/C(=C\c1c(O)[nH]c(=O)[nH]c1=O)C(=O)N=2`, the B-score was 5.31 (active). As for `CC1CCC(N(C)C2CCN(C)CC2)CC1` (stereo not given), the outcome was inactive. Still for that read-out and setting: the same measure for `CC(C)c1ccc(OCC(=O)N2CCCN(C)CC2)cc1`: “inactive”.
